Data on 5 compounds can be found in publication PMC6792352, “Limited Chemical Structural Diversity Found to Modulate Thyroid Hormone Receptor in the Tox21 Chemical Library” (Environmental Health Perspectives, 2019).

One may read the AC50 as the concentration at which the activity in the assay is half-maximal.

Counter-ions that a name gives are not always drawn. Bounds are passed on as bounds.

In the assay the test system is thyroid hormone receptor (endogenous TRα and TRβ). More on the design: species or system GH3-TRE-Luc (rat pituitary); GH3-TRE-Luc luciferase reporter, antagonist mode against 1 nM T3, loss of signal, qHTS. The note with it: read-out: Average AC50 (uM) GH3-TRE-Antag; 24 h; antagonist.
For `O=C1CN=C(c2ccccc2)c2cc(Cl)ccc2N1CC1CC1` [Prazepam], the AC50 was greater than 50 µM. Under `Cl[Si](Cl)(c1ccccc1)c1ccccc1` [Dichlorodiphenylsilane] stands 76.3 µM; under `CN1C(=O)C(O)N=C(c2ccccc2)c2cc(Cl)ccc21` (centres unmarked) [Temazepam], greater than 50 µM.

On to `Cc1ncc2n1-c1ccc(Cl)cc1C(c1ccccc1F)=NC2` [Midazolam hydrochloride], for which the AC50 is 32.8 µM. Regarding `C[C@]12CC[C@H]3[C@@H](CCC4=CC(=O)CC[C@@H]43)[C@@H]1CC[C@@H]2OC(=O)CCc1ccccc1` [Nandrolone phenpropionate], the AC50 was found to be 19.5 µM.
